Test results from PubChem BioAssay (NCI).
About 83,000 compounds went through this panel and 20% of them were active in at least one assay; those are over-represented in the sample as a whole.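 How to read the values: 0–100, growth inhibition (40 = 60% inhibited); 0, no net growth; -100 to 0, cell death (-40 = 40% of starting cells died; -100 = all dead).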 Unmarked numbers belong to inactive results. Activity calls are given as the source filed them. Rule for the calls: active = growth percent below 10; inactive = the rest.

Assays:
Experiment in all cases: NCI-60 one-dose screen, 48 h (100 = growth as untreated, 0 = no growth, -100 = all killed)
Details in all cases: 10 µM unless noted
HCT-15 colon = tested on: HCT-15 colon
HT29 colon = tested on: HT29 colon
SNB-75 CNS = tested on: SNB-75 CNS
SNB-19 CNS = tested on: SNB-19 CNS
U251 CNS = tested on: U251 CNS
PC-3 prostate = tested on: PC-3 prostate
SK-MEL-5 melanoma = tested on: SK-MEL-5 melanoma
LOX IMVI melanoma = tested on: LOX IMVI melanoma
SK-MEL-28 melanoma = tested on: SK-MEL-28 melanoma
UACC-62 melanoma = tested on: UACC-62 melanoma

| Compound | growth (HCT-15 colon) | growth (HT29 colon) | growth (SNB-75 CNS) | growth (SNB-19 CNS) | growth (U251 CNS) | growth (PC-3 prostate) | growth (SK-MEL-5 melanoma) | growth (LOX IMVI melanoma) | growth (SK-MEL-28 melanoma) | growth (UACC-62 melanoma) |
| --- | --- | --- | --- | --- | --- | --- | --- | --- | --- | --- |
| C/C=C(/C)C(=O)OC1C=C(CO)C(=O)C(OC(=O)C2(C)OC2C)C1C(C)C (stereo unspecified) | -14.5% (active) | -60.3% (active) | 23.6% | 12.1% | -23.1% (active) | -7.66% (active) | -92.8% (active) | -83.8% (active) | -49% (active) | – |
| O=C(CCl)c1ccc2c(c1)CCCC2 | 69.6% | 103% | 114% | 108% | 96.5% | 95.7% | 106% | – | 105% | 98.5% |
| COc1ccc(OC)c(Cn2cc3c(c2-c2ccccc2)CCc2cnoc2-3)c1 | 45.5% | 30.4% | 55.9% | 65.5% | 53.4% | 41.1% | 40.2% | 61.6% | 65.9% | 48.1% |
| Oc1ccc(N=Nc2ccc(N=Nc3ccccc3)cc2)cc1 | 40.7% | 53.4% | 87.1% | 58.4% | 51.6% | 43.1% | 39.1% | 6.08% (active) | 54.4% | 1.15% (active) |
| O=C(Nc1ccc(Cl)cn1)C1(c2ccccc2)CCCCC1 | 112% | 85.6% | 106% | 106% | 97.5% | 104% | 91.6% | 101% | 105% | 94.4% |
| CCCCCCC(=O)C(C)C | 102% | 109% | 95.1% | 107% | 98.6% | 100% | 101% | – | 113% | 107% |
| Cc1nn(-c2ccccc2)c(N)c1N=C1NC(=O)/C(=C/c2ccc(Cl)cc2)S1 | 80.6% | 106% | 58.9% | 83.6% | 79.1% | 76.8% | 92.1% | 89.7% | 92.3% | 77.3% |
| O=C(Nc1cccc(Cn2c(=O)[nH]c3ccc(Oc4ncccn4)cc3c2=O)c1)c1ccc(Cl)cc1 | 59% | 40.3% | 50.9% | 58.5% | 63% | 46.2% | 12.6% | 66.5% | – | – |
| COC(=O)C(N)CC(C)C (stereo unspecified) | 103% | 102% | 93.9% | 100% | 98% | 97.9% | 103% | 95.8% | 108% | – |
| O=C1C(Br)=CC2C1C1C3CCC3C2(Br)C12OCCO2 (stereo unspecified) | 19% | 8.84% (active) | 56.3% | 81% | 35.3% | 32% | 67.3% | 8.55% (active) | 55.7% | 54.9% |
| COC(=O)C(C)[C@H]1CC[C@@H]2[C@]1(C)CC=C1[C@]23C=C[C@]2(C[C@@H](OC(C)=O)CC[C@]12C)C(C(=O)OC)C3C(=O)OC (stereo partly specified) | 61.5% | 95.2% | 98.5% | 95.9% | 88.8% | 57.1% | 60.6% | 91.7% | 95% | – |
| CCOC(=O)NNc1[nH]c(-c2ccc(OC)cc2)cc1C#N | 107% | 132% | 124% | 98.6% | 98.2% | 99% | 88.9% | 91.6% | 182% | 76.1% |
| Cc1ccc(CC(=O)O)c(C)c1 | 103% | 97.2% | 92.1% | 102% | 99.3% | 98.3% | 106% | 98% | – | – |
| COC(=O)c1ccc2[nH]c(O)c(C(=Nc3ccc(N(C)C(=O)CN4CCN(C)CC4)cc3)c3ccc(OC)cc3)c2c1 | 10.4% | 20% | 6.7% (active) | 32.4% | 19% | 28.7% | 28.5% | 16.1% | 32.8% | 39.2% |
